The record followed here is PubChem BioAssay (EPA / NIEHS).

Each structure is given as a SMILES string. Several values for one entry are separate records, joined by “and”; a condition that tells them apart may be missing. Identical values can stand only once. Some structures have more than one record in an assay (separate samples or runs), and their calls can disagree. Activity calls are given as the source filed them. The calls were made as follows: active = hit-call score of the fitted dose curve at least 0.9, where 1 is the maximum; inactive = score below 0.9.

Assay [1] is described as follows: ATG_M_32_CIS: Attagene CIS-FACTORIAL HepG2 Assay for M32 Transcription Factor (Internal Marker) (AID 2282949).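 Also: background control marker of the multiplexed CIS panel rather than a real target.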 Conditions: HepG2 Attagene cis-factorial M32 reporter, mRNA; actives raise or lower the signal. An outline of the steps:
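HepG2 transfectants (cis-regulated reporter transcription units) dosed 24 h. Reporter mRNA by RT-PCR plus CE, analysed as gain or loss relative to DMSO.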

A short description of assay [2]: ATG_M_06_CIS: Attagene CIS-FACTORIAL HepG2 Assay for M06 Transcription Factor (Internal Marker) (AID 2282950). Conditions: HepG2 Attagene CIS-FACTORIAL M06 internal marker reporter; actives raise or lower the signal. An outline of the steps:
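Steps: transfect HepG2 with multiplexed cis-element reporter constructs; dose chemical 24 h; extract RNA with DNase treatment; reverse-transcribe, PCR-amplify, 6-FAM label, HpaI digest; separate fragments by capillary electrophoresis. Activity fitted both directions versus DMSO.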

The target in assay [3] is Hypoxia-inducible factor 1-alpha (Homo sapiens) (UniProt Q16665). The assay can be described thus: ATG_HIF1a_CIS: Attagene CIS-FACTORIAL HepG2 Assay for human Hypoxia Inducible Factor 1 (HIF1A) (AID 2282951). Conditions: HepG2 Attagene cis-factorial HIF1a reporter transcription; actives raise or lower the signal. An outline of the steps: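 Activity is fitted in both directions relative to DMSO. Reporter transcripts are read by RT-PCR, fluorescent primer extension and capillary electrophoresis after 24 h chemical treatment. The cells are HepG2 carrying transiently transfected cis-element-driven reporter units responding to endogenous factors.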

The target in assay [4] is Hepatocyte nuclear factor 6 (Homo sapiens) (UniProt Q9UBC0). The assay can be described thus: ATG_HNF6_CIS: Attagene CIS-FACTORIAL HepG2 Assay for human Hepatocyte Nuclear Factor 6 (HNF6) (AID 2282952). Conditions: HepG2 Attagene cis-factorial HNF6 reporter transcription; actives raise or lower the signal. An outline of the steps:
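First, HepG2 cells were transfected with the multiplexed cis reporter library and dosed with chemical for 24 h. Next, RNA was reverse-transcribed, PCR-amplified and fluorescently labelled. Finally, HpaI-digested fragments were read by capillary electrophoresis.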

Assay [5] addresses Heat shock factor protein 1 (Homo sapiens) (UniProt Q00613). The assay can be described thus: ATG_HSE_CIS: Attagene CIS-FACTORIAL HepG2 Assay for human Heat Shock Transcription Factor 1 (HSE) (AID 2282953). Conditions: HepG2 HSE cis-reporter, Attagene RNA transcription; actives raise or lower the signal. An outline of the steps:
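Cells were transfected with cis-element-driven reporter constructs, dosed for 24 h, then total RNA was reverse-transcribed and reporter cDNA amplified, FAM-labelled and digested with HpaI. Fragments were resolved by capillary electrophoresis; gain or loss was fitted against DMSO.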

Assay [6] can be described thus: ATG_MRE_CIS: Attagene CIS-FACTORIAL HepG2 Assay for human Metal Responsive Element (MRE) (AID 2282954). Conditions: HepG2 MRE cis-reporter transcription, Attagene multiplex; actives raise or lower the signal. An outline of the steps:
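Measured here is mRNA induction from an MRE cis-element reporter in HepG2 after 24 h, quantified by fluorescence of labelled RT-PCR products on capillary electrophoresis; gain- and loss-of-signal fits use DMSO as baseline.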

Assay [7] in a line: ATG_PBREM_CIS: Attagene CIS-FACTORIAL HepG2 Assay for human Phenobarbital-responsive Enhancer Module (PBREM) (AID 2282955). Conditions: HepG2 PBREM cis-reporter, Attagene multiplexed transcription; actives raise or lower the signal. An outline of the steps: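 Endogenous transcription factor activity was read from reporter transcripts in transiently transfected human HepG2 liver cells after 24 h dosing. RT-PCR products were fluorescently labelled, HpaI-cut and sized by capillary electrophoresis; activity fitted bidirectionally against DMSO baseline.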

A short description of assay [8]: ATG_PXRE_CIS: Attagene CIS-FACTORIAL HepG2 Assay for human Pregnane X Receptor Element (PXRE) (AID 2282957). Conditions: HepG2 Attagene CIS-FACTORIAL PXRE reporter, mRNA; actives raise or lower the signal. An outline of the steps:
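After a 24 h chemical incubation, total RNA from transfected HepG2 cells was reverse-transcribed and reporter cDNA amplified, FAM-labeled, HpaI-digested and sized by capillary electrophoresis. DMSO served as baseline for bidirectional curve fitting.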

The nature of assay [9]: ATG_PPRE_CIS: Attagene CIS-FACTORIAL HepG2 Assay for human Peroxisome Proliferator-activated Response Element (PPRE) (AID 2282958). Conditions: HepG2 PPRE cis-element reporter, Attagene transcription factor profiling; actives raise or lower the signal. An outline of the steps: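 Endogenous PPRE-driven transcription is measured in HepG2 cells carrying transfected multi-reporter constructs. Reporter transcripts are quantified by RT-PCR, HpaI digestion and capillary electrophoresis 24 h after dosing. DMSO baseline, bidirectional fit.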

The nature of assay [10]: ATG_RORE_CIS: Attagene CIS-FACTORIAL HepG2 Assay for human RAR-related Orphan Receptor Element (RORE) (AID 2282959). Conditions: HepG2 Attagene cis-factorial RORE reporter, mRNA; actives raise or lower the signal. An outline of the steps: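 RORE reporter transcripts reflecting endogenous factor activity were read after 24 h compound exposure of transfected HepG2 cells, using reverse transcription, PCR, fluorescent labelling and capillary electrophoresis sizing. Gain or loss fitted against DMSO.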

Assay [11] is described as follows: ATG_Sox_CIS: Attagene CIS-FACTORIAL HepG2 Assay for human SRY-box transcription factor (SOX) (AID 2282960). Conditions: HepG2 Attagene cis-factorial SOX reporter, mRNA; actives raise or lower the signal. An outline of the steps: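 Reporter transcripts, measured by RT-PCR and capillary electrophoresis of labelled fragments, report endogenous SOX transcription factor activity. Transiently transfected human HepG2 cells receive chemical for 24 h; changes in either direction are fitted relative to DMSO.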

Assay [12] has as its target Transcription factor Sp1 (Homo sapiens) (UniProt P08047). The assay can be described thus: ATG_Sp1_CIS: Attagene CIS-FACTORIAL HepG2 Assay for human Specificity Protein 1 (Sp1) (AID 2282961). Conditions: HepG2 Sp1 cis-reporter transcription, actives raise or lower the signal. An outline of the steps:
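Read-out is reporter transcript level, measured by RT-PCR and fluorescent capillary electrophoresis after 24 h chemical treatment. System: transiently transfected HepG2 cells reporting endogenous transcription factor activity; gain or loss fitted against DMSO baseline.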

A short description of assay [13]: ATG_SREBP_CIS: Attagene CIS-FACTORIAL HepG2 Assay for human Sterol Regulatory Element Binding (SREBP) (AID 2282962). Conditions: HepG2 Attagene cis-factorial SREBP reporter, mRNA; actives raise or lower the signal. An outline of the steps:
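In this cis-format assay, HepG2 liver cells express reporters controlled by promoter elements responsive to native transcription factors. Exposure lasts 24 h; reporter mRNA fluorescence from capillary electrophoresis gives the signal, fitted bidirectionally against DMSO.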

Assay [14] deals with Signal transducer and activator of transcription 3 (Homo sapiens) (UniProt P40763). The assay can be described thus: ATG_STAT3_CIS: Attagene CIS-FACTORIAL HepG2 Assay for human Signal Transducer and Activator of Transcription 3 (STAT3) (AID 2282963). Conditions: HepG2, Attagene cis-factorial STAT3 reporter transcription; actives raise or lower the signal. An outline of the steps:
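Fluorescence intensity of 6-FAM-labelled reporter fragments, separated by capillary electrophoresis after RT-PCR, gave the signal. Cells were HepG2 transfected with cis-element reporter units and treated 24 h; fitting was bidirectional relative to DMSO.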

Assay [15] is described as follows: ATG_TA_CIS: Attagene CIS-FACTORIAL HepG2 Assay for human TA Basal Promoter (AID 2282964). Conditions: HepG2 Attagene CIS-factorial TA basal promoter reporter; actives raise or lower the signal. An outline of the steps:
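Steps: transfect HepG2 with MRTUs; dose 24 h; isolate RNA, DNase-treat, reverse-transcribe; PCR and FAM-label reporter cDNA; digest with HpaI 2h at 37 C; run capillary electrophoresis. Activity fitted both directions against DMSO.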

A short description of assay [16]: ATG_TCF_b_cat_CIS: Attagene CIS-FACTORIAL HepG2 Assay for human T-Cell-Factor with beta-catenin (TCF/b-cat) (AID 2282965). Conditions: HepG2 TCF/beta-catenin cis-reporter transcription, actives raise or lower the signal. An outline of the steps:
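Cells of the HepG2 line carry transiently transfected reporter units whose promoters respond to endogenous factors. Twenty-four hours post-dosing, reporter mRNA induction is measured by fluorescent RT-PCR and capillary electrophoresis, with DMSO as baseline.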

The nature of assay [17]: ATG_TAL_CIS: Attagene CIS-FACTORIAL HepG2 Assay for human TAL Basal Promoter (AID 2282966).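 Also: background control endpoint measuring basal TAL promoter reporter mRNA not a specific factor.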 Conditions: HepG2 Attagene cis-factorial TAL promoter reporter; actives raise or lower the signal. An outline of the steps:
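Basal-promoter background-control endpoint from a multiplexed HepG2 reporter panel. Cells were exposed 24 h, then reporter mRNA was read by RT-PCR/CE fluorescence and fitted in both directions relative to DMSO.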

A short description of assay [18]: ATG_TGFb_CIS: Attagene CIS-FACTORIAL HepG2 Assay for human Transforming Growth Factor (TGF) (AID 2282967). Conditions: HepG2 Attagene CIS TGFb reporter, mRNA transcription; actives raise or lower the signal. An outline of the steps: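 Cells were dosed for 24 hours, after which total RNA was reverse-transcribed and reporter sequences amplified, labeled and sized by capillary electrophoresis. Activity was fitted in both directions against DMSO.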

Assay [19] is described as follows: ATG_VDRE_CIS: Attagene CIS-FACTORIAL HepG2 Assay for human Vitamin D Receptor Element (VDRE) (AID 2282968). Conditions: HepG2 VDRE cis-reporter transcription, actives raise or lower the signal. An outline of the steps: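 Compounds were applied for 24 h to HepG2 cells transfected with promoter-regulated reporter units. Total RNA was reverse-transcribed, and reporter amplicons were fluorescently labelled and sized by capillary electrophoresis.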

The target in assay [20] is Paired box protein Pax-6 (Homo sapiens) (UniProt P26367). The assay can be described thus: ATG_Pax6_CIS: Attagene CIS-FACTORIAL HepG2 Assay for human Paired Box 6 (PAX6) (AID 2282956). Conditions: HepG2 CIS-FACTORIAL PAX6 reporter transcription, RNA readout; actives raise or lower the signal. An outline of the steps: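 DMSO-referenced bidirectional fits of reporter mRNA fluorescence; HepG2 with transient cis-promoter MRTUs, 24 h post-dose, RT-PCR plus capillary electrophoresis detection.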
Sequence of Paired box protein Pax-6 (Homo sapiens) (P26367 whole entry, looked up): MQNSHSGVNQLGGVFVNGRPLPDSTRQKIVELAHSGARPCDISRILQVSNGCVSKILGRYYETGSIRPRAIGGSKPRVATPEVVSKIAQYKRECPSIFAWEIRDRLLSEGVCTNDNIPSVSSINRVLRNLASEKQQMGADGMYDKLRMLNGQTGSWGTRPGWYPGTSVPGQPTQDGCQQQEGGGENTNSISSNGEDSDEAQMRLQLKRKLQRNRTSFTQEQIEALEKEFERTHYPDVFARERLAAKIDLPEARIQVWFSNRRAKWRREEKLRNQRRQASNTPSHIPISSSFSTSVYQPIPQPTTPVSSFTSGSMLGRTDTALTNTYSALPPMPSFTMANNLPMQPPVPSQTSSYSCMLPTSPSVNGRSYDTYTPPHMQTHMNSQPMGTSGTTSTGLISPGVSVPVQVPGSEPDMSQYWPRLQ

Sequence of Transcription factor Sp1 (Homo sapiens) (P08047 whole entry, looked up): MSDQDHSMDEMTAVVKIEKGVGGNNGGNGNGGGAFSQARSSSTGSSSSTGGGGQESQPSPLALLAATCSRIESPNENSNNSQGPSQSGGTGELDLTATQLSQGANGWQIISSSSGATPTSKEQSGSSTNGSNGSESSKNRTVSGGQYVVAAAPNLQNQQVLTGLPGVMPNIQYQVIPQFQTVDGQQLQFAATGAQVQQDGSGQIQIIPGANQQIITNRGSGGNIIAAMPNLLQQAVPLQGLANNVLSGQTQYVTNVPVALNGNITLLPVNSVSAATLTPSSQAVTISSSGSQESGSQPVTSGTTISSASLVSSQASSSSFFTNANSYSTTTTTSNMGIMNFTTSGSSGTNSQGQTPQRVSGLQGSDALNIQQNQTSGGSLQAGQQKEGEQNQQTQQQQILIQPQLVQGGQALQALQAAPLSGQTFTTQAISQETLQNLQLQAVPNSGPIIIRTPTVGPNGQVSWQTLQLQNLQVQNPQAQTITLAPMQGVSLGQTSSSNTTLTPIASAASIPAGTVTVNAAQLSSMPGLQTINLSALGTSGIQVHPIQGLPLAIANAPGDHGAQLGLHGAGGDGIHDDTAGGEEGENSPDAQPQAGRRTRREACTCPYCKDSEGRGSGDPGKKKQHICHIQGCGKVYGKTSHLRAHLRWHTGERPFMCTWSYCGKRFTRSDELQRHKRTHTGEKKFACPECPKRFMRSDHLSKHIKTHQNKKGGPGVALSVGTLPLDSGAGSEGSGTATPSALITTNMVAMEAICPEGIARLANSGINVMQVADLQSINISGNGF
Sequence of Heat shock factor protein 1 (Homo sapiens) (Q00613 whole entry, looked up, the tested form may be a part): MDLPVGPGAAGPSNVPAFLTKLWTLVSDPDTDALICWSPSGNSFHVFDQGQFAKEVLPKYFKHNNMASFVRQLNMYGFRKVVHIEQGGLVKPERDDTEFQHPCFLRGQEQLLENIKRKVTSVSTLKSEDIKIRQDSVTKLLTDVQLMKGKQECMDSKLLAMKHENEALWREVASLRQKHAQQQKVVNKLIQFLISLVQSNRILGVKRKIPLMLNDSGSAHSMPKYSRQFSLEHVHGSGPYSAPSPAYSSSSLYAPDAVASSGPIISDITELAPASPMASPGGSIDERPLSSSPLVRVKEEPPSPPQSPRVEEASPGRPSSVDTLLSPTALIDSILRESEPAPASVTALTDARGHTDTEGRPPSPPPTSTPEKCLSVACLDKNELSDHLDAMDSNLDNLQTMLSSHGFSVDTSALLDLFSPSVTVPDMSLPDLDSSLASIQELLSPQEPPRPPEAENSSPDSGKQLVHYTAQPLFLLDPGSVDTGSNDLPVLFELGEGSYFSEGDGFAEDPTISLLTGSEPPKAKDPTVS
Sequence of Hepatocyte nuclear factor 6 (Homo sapiens) (Q9UBC0 whole entry, looked up, the tested form may be a part): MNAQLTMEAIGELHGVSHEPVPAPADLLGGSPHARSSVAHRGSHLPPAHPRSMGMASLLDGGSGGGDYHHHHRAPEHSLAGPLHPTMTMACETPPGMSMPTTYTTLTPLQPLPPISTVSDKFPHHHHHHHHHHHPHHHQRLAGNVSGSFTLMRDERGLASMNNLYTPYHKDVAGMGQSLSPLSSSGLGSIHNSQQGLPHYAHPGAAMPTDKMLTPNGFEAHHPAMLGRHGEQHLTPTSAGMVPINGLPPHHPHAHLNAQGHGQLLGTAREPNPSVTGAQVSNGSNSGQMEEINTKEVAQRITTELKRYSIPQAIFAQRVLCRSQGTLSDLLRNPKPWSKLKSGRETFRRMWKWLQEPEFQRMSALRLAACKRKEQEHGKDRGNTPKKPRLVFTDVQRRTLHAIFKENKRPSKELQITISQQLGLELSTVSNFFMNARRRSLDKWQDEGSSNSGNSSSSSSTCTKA
Sequence of Hypoxia-inducible factor 1-alpha (Homo sapiens) (Q16665 whole entry, looked up): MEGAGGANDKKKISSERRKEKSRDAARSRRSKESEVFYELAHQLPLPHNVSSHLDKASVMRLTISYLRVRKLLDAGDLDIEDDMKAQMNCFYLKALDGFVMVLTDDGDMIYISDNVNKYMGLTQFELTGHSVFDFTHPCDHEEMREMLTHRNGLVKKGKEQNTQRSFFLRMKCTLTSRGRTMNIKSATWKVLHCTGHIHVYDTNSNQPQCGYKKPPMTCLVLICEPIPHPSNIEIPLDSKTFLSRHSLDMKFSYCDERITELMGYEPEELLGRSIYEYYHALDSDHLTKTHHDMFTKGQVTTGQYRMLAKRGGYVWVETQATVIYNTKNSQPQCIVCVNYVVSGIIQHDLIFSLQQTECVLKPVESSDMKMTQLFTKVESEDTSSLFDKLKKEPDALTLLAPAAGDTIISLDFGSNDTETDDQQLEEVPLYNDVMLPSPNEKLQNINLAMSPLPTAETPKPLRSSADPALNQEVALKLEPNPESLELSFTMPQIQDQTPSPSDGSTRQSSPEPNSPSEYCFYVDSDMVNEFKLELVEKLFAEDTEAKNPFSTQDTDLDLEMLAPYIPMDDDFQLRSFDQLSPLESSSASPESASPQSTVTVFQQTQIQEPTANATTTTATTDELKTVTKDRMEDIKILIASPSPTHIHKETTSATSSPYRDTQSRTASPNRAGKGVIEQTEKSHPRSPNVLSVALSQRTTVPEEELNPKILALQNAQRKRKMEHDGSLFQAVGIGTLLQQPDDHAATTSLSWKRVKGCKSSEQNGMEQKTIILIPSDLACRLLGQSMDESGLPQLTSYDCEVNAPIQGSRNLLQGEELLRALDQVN
Sequence of Signal transducer and activator of transcription 3 (Homo sapiens) (P40763 whole entry, looked up, the tested form may be a part): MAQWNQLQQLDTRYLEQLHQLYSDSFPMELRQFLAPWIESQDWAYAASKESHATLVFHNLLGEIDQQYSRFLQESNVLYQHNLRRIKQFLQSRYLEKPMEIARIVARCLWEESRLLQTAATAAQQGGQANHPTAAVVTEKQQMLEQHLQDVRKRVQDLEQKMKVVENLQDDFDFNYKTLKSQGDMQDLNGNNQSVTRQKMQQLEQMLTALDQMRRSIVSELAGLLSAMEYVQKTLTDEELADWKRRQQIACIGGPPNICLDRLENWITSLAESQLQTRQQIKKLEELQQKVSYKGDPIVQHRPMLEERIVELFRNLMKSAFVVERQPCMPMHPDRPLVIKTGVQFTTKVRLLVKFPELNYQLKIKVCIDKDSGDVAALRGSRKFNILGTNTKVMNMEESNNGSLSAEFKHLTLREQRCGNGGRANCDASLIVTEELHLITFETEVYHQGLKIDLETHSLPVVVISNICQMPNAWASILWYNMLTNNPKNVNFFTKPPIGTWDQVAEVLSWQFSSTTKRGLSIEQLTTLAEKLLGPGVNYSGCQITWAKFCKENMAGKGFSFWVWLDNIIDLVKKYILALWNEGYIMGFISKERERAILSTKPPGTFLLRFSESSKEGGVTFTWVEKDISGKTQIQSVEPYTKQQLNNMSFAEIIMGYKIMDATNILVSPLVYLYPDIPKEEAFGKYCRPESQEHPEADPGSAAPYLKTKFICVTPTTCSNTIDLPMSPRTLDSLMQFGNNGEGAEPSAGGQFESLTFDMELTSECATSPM

As usually defined, the AC50 is the concentration giving half of the maximal activity seen. Consider `O=C(CC(=O)C(F)(F)C(F)(F)C(F)(F)F)c1cccs1`, for which the compound was classed as inactive in assay [1], in [2], in [4], in assay [5], in [6] and in assay [7]. Further, the call in assay [10], in assay [11], in assay [12], in assay [14], in assay [15] and in assay [16] was inactive. Moreover, the compound was classed as inactive in assay [18] and in [19]. Moreover, the AC50 is 12.8 µM (active) and 16.5 µM (active) in [3]; 86.8 µM (active) in [5]; 50 µM (active) in assay [6]; 69.7 µM (active) in assay [7]; 12.9 µM (active) and 12.8 µM (active) in [8]; 8.07 µM (active) and 26.2 µM (active) in [9]. For the same compound, the concentration at half-maximal activity (AC50) in assay [10] is 15.6 µM (active); in assay [12], 39.6 µM (active); in assay [13] it was 16.2 µM (active) and 80.3 µM (active); in [17] it was 81 µM (active) and 34.2 µM (active); in assay [19] it was 11 µM (active).
Regarding `C=CC(=O)OCCN(CC)CC`, the result in assay [1], in assay [2], in assay [3], in assay [4], in assay [7] and in assay [9] was inactive. Besides, the result in assay [10], in assay [11], in assay [12], in assay [14], in assay [15] and in assay [16] was inactive. The call in assay [17] and in [18] was inactive. The AC50 is 152 µM (active) in assay [5]; 62.9 µM (active) in assay [6]; 58.9 µM (active) in assay [20]; 66.9 µM (active) in assay [8]; 61.8 µM (active) in assay [13]; 62.9 µM (active) in assay [19].
For `Cc1cc(C(C)(C)C)c(O)c(C(C)(C)C)c1`, the AC50 in assay [1] is 53.6 µM (active); in [5] it was 95.9 µM (active); in [6], 52.9 µM (active) and 91.4 µM (active); in assay [8], 8.81 µM (active) and 603 nM (active); in [9] it was 11.9 µM (active); in assay [12], 52.3 µM (active) and 97 µM (active). Further, in [13], the concentration at half-maximal activity (AC50) is 33.4 µM (active) and 60 µM (active). Also, the outcome in assay [1], in assay [2], in [3], in [4], in [5] and in assay [7] was inactive. In addition, the result in assay [20], in assay [9], in assay [11], in assay [14], in [15] and in [16] was inactive. Moreover, the result in [17] and in assay [18] was inactive.
